Screening data (PubChem BioAssay)
Pol iota inh: qHTS for Inhibitors of Polymerase Iota; Potency, µM (highest dose often 115 µM), for inactives: at the highest dose activity, negative = inhibition, most hits filed as inhibitors; DNA polymerase iota (Homo sapiens), Q9UNA4; 1% of 390,000 active; Pol iota fluorescent replication assay, 10 min; note: potency is the fitted concentration of half-maximal effect
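Fluorescent replication assay read twice, at 0 min and 10 min after adding 50 nM (final) substrate. Enzyme (10 nM) and compounds were first incubated 15 min at room temperature; enzyme-free buffer wells were negative controls.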
Pol beta inh: qHTS Assay for Inhibitors of DNA Polymerase Beta; Potency, µM (highest dose often 114 µM), without a hit: at the highest dose activity change, negative = inhibition, hits mostly inhibitors; 1.3% of 340,000 active; Pol beta primer extension/strand displacement, fluorescence kinetic; P06746; note: potency is the fitted concentration of half-maximal effect; % is set by controls: 0 for no effect and ±100 for the full control effect
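Curves were derived by four-parameter Hill fits of normalized qHTS data. The kinetic fluorescent primer-extension read was taken at 0 and 10 min after 50 nM substrate, following a 15 min room-temperature preincubation of 10 nM enzyme with compounds.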
POLH inh: qHTS for Inhibitors of Polymerase Eta; recombinant Pol eta, fluorescent DNA replication assay; 1.2% of 390,000 active; Potency, µM (titrated, usually from 114 µM), for the others: at the top dose activity change, negative = inhibition, usual class: inhibitors; note: potency is the fitted concentration of half-maximal effect; % is set by controls: 0 for no effect and ±100 for the full control effect
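Pol eta (10 nM) was preincubated with compounds for 15 min at room temperature, after which fluorescent replication substrate (50 nM final) was added to start the reaction. Fluorescence was read kinetically at 0 and 10 min.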
PI5P4Ka inh: qHTS for Inhibitors of phosphatidylinositol 5-phosphate 4-kinase (PI5P4K); PI5P4Kalpha enzyme, ADP-Glo luminescence, 60 min; active compounds read low; max response, %; AID 652105, 2013; Phosphatidylinositol 5-phosphate 4-kinase type-2 alpha (Homo sapiens), P48426; 1.2% of 330,000 active; active = max response of -50% or lower; inconclusive = between -30% and -50%; inactive = -30% or higher; note: value at the top dose of about 77 µM; % is set by controls: 0 for no effect and ±100 for the full control effect
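Reactions run in 0.038 M HEPES pH 7.4, 0.28 mM EGTA, 0.1% CHAPS and 5% DMSO, with PI5P4Kalpha, substrate, compound and 5 microM ATP final, one hour at room temperature. Readout is ADP-Glo luminescence.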
POLK inh: qHTS for Inhibitors of Polymerase Kappa; Potency, µM (titrated, usually from 107 µM), for the others: at the top dose activity, negative = inhibition, usual class: inhibitors; purified Pol kappa, fluorescent DNA synthesis assay, 10 min; 0.53% of 400,000 active; AID 588579, 2011; DNA polymerase kappa (Homo sapiens), Q9UBT6; note: potency is the fitted concentration of half-maximal effect; % is set by controls: 0 for no effect and ±100 for the full control effect
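50 nM final substrate added after 15 min RT preincubation of 10 nM Pol kappa with compound; fluorescence read at 0 and 10 min.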
WRN inhibitor: qHTS for Inhibitors of WRN Helicase; Bifunctional 3'-5' exonuclease/ATP-dependent helicase WRN (Homo sapiens), Q14191; Potency, µM (top dose mostly 114 µM), for inactives: at the highest dose activity change, negative = inhibition, actives largely listed as inhibitors; 0.46% of 360,000 active; WRN helicase unwinding, fluorescent forked duplex, kinetic; note: potency is the fitted concentration of half-maximal effect; % is set by controls: 0 for no effect and ±100 for the full control effect; nearly all actives have a fitted effect of over 55% in size
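Fluorescence dequenching readout, ex 525 nm/em 598 nm, kinetic mode: forked duplex DNA (100 nM final) with adjacent fluorophore and quencher unwound by WRN (20 nM final) with 2 mM ATP. Compound preincubation 15 min, room temperature.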
Starred values were filed as active, the others as inactive; ? = inconclusive; nt = no result shown; [ ] = dose if it differs, or a comment. This is a sample that favours compounds with a hit; in the whole collection about 2.8% have one here. Unless noted, calls come from the whole dose curve; as a rule, active = well fitted curve in the direction sought with a large enough effect; inconclusive = small, poorly fitted or top-dose-only effect, or another doubt; inactive = no such curve, though single readings can be large; an effect the other way counts as inactive or inconclusive.

SMILES	Pol iota inh	Pol beta inh	POLH inh	PI5P4Ka inh	POLK inh	WRN inhibitor
O=C(COC(=O)C1(c2ccc(F)cc2)CCCC1)NCc1ccco1	28%	40µM*	-18%	?	-15%	-18%
O=C(Cn1ncc(Cl)c(Cl)c1=O)c1ccc2c(c1)OCCO2	?	nt	?	-25	-21%	-6%
CC(CCc1ccco1)NC(=O)CCc1nnc2ccc(NCc3ccccc3Cl)nn12 (centres undefined)	-15%	-26%	4%	-1	-1%	-8%
COc1cc(/C=N/Nc2ccccc2)ccc1OC(=O)c1cccs1	3%	3%	-10%	5	-5%	-6%[57.1 µM]
Cc1ccc(NC(=O)CSc2nnc(-c3nnn(-c4ccc(F)cc4)c3C)o2)cc1Br	-29%	?	-8%	nt	-9%	nt
C=CS(=O)(=O)c1c2cc(OC)ccc2nc2ccc(OC)cc12	28µM*	nt	?	-18	-22%	?
COc1cccc2c1C(=O)c1c(O)c3c(c(O)c1C2=O)C[C@@](O)(C(=O)CO)C[C@@H]3O[C@H]1C[C@H](N)[C@@H](O)[C@H](C)O1	40µM*	nt	?	-19	?	56µM*
Clc1ccc2c(N/N=C/c3cccc(Br)c3)ccnc2c1	-12%	32µM*	2%	-69*	-11%	-17%
C/C(N)=C(/C#N)C(=O)COC(=O)C1CCN(S(=O)(=O)c2cccs2)CC1	-7%	nt	-18%	1	-18%	-12%
CCN(CC)S(=O)(=O)c1ccc(NC(=O)NCc2noc3ccc(C)cc23)cc1	2%	1%	-27%	nt	-4%	nt
Cn1c(CCNC(=O)C2CCCCC2)nc2cc(NC(=O)c3cccs3)ccc21	89%	40µM*	3%	-4	1%	-12%
CCCN(CCC)CCCNC(=O)c1cc2c(-c3ccc(Cl)cc3)nn(C)c2s1	-1%	20µM*	-7%	nt	-10%	nt
CC(C)CNC(=O)c1cccc(NC(=O)c2ccc(NC(=O)c3ccco3)cc2)c1	?	25µM*	-9%	nt	-14%	-14%
COc1ccc(C(=O)Nc2nc3ccccc3s2)c(OC)c1	14%	-11%	-6%	?	-11%	50µM*
COc1ccc(CCn2c(C)cc(C(=O)COC(=O)c3ccc(NC(=O)CC#N)cc3)c2C)cc1	?	13%	79µM*	-50*	?	-27%
NC(=NCc1ccc(Cl)c(Cl)c1)NC(=O)c1nc(Cl)c(N)nc1N	-2%[58.9 µM]	7%[57.1 µM]	-2%[57.1 µM]	nt	nt	nt
CCOC(=O)c1cc2c(=O)n3ccccc3nc2n(Cc2ccco2)c1=NC(=O)c1cccc(C)c1	?	-13%	-3%	nt	-27%	nt
Cc1nc2n(c(=O)c1CCN1CCC(c3noc4cc(F)ccc34)CC1)CCC[C@@H]2O	7%	nt	nt	nt	11%	nt
COc1ccc(N2CCN(C(=O)c3cc(S(=O)(=O)N4CCC(C)CC4)cn3C)CC2)cc1	24%	17%	-1%	nt	-5%[60.1 µM]	nt
CCc1ccccc1NC(=O)Nc1c[nH]c(=O)[nH]c1=O	28%	-1%	-15%	nt	-6%	nt
COc1cc(/C=N/Nc2ccc(Cl)c(C(=O)O)c2)ccc1OC(=O)c1cccs1	80%	?	79µM*	6	-12%	0%[11.6 µM]
Cc1ccc(NC(=S)Nc2cccc3cnccc23)cc1	84%	-3%	-15%	-18	-5%	3%
Cc1nn(CCC(=O)Nc2ccccc2Br)c(=O)c2nn(-c3ccccc3)c(C)c12	11%	14%	19%	nt	-12%[60.1 µM]	nt
O=C(c1ccccc1)c1cc(Cl)ccc1N1C(=O)C=CC1=O	19%	-15%	-6%	-66*	-6%	14µM*
O=C(Nc1ccccc1-c1ccccc1)C1CCCCC1	89µM*	29%	-10%	3	-9%	-3%
SMILES	Pol iota inh	Pol beta inh	POLH inh	PI5P4Ka inh	POLK inh	WRN inhibitor
COc1ccc(S(=O)(=O)Nc2ccccc2C(=O)NCc2ccco2)cc1	?	-14%	-15%	-20	-1%	-9%
COc1cc(OC)c(S(=O)(=O)NCc2ccco2)cc1S(=O)(=O)NCc1ccco1	1%	1%	-2%	-5	-8%	-5%
COc1ccc(CC(=O)Nc2ccc(-c3cn4ccccc4n3)cc2)cc1	2%	1%	4%	1	-16%	5%
O=C(Cn1ncc2c3ccccc3n(Cc3cccc(Cl)c3)c2c1=O)Nc1ccc(F)cc1F	?	22µM*	?	nt	?	nt
O=C(OCc1cc(=O)n2nc(-c3cccs3)sc2n1)c1ccc(Cl)cc1	?	32µM*	?	nt	-34%	nt
S=c1[nH]nc(Nc2ccc(Cl)cc2)s1	?	?	-3%	-73*	1%	-9%
CC1=NN(c2ccccc2)C(=O)/C1=C/c1cccs1	1.3µM*	2%	-13%	9	-3%	?
Cc1c(Cl)cccc1N=Cc1ccc([N+](=O)[O-])s1	35µM*	?	89µM*	nt	-17%	-17%
Nc1cc2c3c(cccc3c1)C(=O)N(CCN1CCCC1)C2=O	35µM*	25µM*	2%	-1	-40%	7%[11.6 µM]
CC12CN3CC(C)(CN(C1)C3c1ccc3ccccc3c1O)C2=O (centres undefined)	79µM*	12%	-9%	-3	-6%	0%
NC(=O)c1ccsc1NC(=O)COC(=O)c1ccc(Cl)c(N)c1	?	nt	22µM*	?	-29%	-11%[11.6 µM]
Cc1ccc(S(=O)(=O)CCCS(=O)(=O)c2ccc(C)cc2)cc1	41%	18%	6%	2	-13%	-4%
COc1ccc(C(=O)O)cc1NC(=S)NC(=O)c1ccc(-c2ccc(Cl)cc2)o1	?	-2%	20µM*	-15	-16%	-5%[11.6 µM]
Cc1nnc(N/N=C/c2ccc(-c3ccc(Br)cc3)o2)n1N	?	?	-15%	-10	-18%	-9%
COCC(C)N1C(=O)Cc2c1nc(N)c1c(N)nc(N3CCN(c4ccccc4F)CC3)c(C#N)c21 (centres undefined)	18µM*	19%	-21%	-10	-16%	-5%
COc1ccccc1-n1c(C)cc(/C=C2/C(=N)N3C(=NC2=O)SN=C3S(C)(=O)=O)c1C	-6%	-12%	79µM*	-51*	-36%	-8%
COc1cc(NC(=O)COc2ccccc2Cl)ccc1NC(=O)c1cccs1	50µM*	7%	0%	-2	-2%	-5%
CN(C)S(=O)(=O)c1ccc2c(c1)N(CC(=O)N1CCN(c3ccc(F)cc3)CC1)CCS2	21%	-1%	-15%	nt	-7%[60.1 µM]	nt
